Test results published in PMC5700166.

Assays:
Assay in all cases: protein-binding microarray (PBM); PBM: ~300 nM protein, 6 mM HEPES pH 7.8, 80 mM KCl, 0.5 mM EDTA, 0.5 mM EGTA, 6% glycerol, 35 ng/ul poly-dIdC, 1% milk, 1 h, room temperature; Ap Aiptasia and Nv Nematostella (sea anemones) / Co Capsaspora / Aq Amphimedon (sponge) / Dm Drosophila / Hu human; RHD is the Rel homology domain; high values mean tight binding
Conditions in all cases: dsDNA, one strand shown
GST-Ap-NF-kB RHD = target: T1, GST-Ap-NF-kB RHD (Exaiptasia pallida (Aiptasia), UniProt A0A913YAJ5 2-422)
T1 sequence: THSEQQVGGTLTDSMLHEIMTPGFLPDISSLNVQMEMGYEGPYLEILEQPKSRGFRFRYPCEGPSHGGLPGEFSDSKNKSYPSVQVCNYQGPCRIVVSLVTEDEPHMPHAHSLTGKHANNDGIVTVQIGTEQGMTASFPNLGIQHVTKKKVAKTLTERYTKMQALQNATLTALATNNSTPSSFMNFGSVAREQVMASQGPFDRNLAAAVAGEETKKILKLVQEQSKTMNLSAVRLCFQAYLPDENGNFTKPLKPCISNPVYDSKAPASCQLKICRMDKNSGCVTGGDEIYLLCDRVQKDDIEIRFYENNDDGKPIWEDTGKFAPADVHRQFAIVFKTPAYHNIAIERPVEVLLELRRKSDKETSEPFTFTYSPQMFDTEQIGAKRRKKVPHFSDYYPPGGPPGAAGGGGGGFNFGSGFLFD

[1] = target: T2, GST-Nv-NF-kB (Cys allele) (Nematostella vectensis, UniProt E5G601 2-411)
T2 sequence: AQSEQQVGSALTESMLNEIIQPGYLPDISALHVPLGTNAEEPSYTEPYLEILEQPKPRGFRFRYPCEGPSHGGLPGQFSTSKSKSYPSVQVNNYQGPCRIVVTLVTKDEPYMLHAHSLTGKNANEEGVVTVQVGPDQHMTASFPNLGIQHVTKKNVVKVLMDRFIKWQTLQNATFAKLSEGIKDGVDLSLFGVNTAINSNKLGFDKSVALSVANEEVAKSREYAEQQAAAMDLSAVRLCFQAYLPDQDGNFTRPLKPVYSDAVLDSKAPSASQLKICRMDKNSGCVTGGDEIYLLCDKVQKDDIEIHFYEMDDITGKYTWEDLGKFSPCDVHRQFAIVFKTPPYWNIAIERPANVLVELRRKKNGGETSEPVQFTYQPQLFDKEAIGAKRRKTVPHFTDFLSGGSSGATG

GST-Co-NF-kB = target: T3, GST-Co-NF-kB (Capsaspora owczarzaki, UniProt F1ARL5 200-546)
T3 sequence: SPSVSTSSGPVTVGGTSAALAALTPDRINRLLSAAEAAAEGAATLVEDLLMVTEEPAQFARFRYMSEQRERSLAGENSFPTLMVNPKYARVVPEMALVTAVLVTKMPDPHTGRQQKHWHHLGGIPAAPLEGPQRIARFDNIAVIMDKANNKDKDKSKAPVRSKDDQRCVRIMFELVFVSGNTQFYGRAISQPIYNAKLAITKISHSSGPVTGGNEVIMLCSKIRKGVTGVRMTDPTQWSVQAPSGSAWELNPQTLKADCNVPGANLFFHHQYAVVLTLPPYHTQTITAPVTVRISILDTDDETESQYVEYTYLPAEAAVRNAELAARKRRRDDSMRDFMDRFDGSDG

GST-Dm-Relish = target: T4, GST-Dm-Relish (Drosophila melanogaster, UniProt Q94527 99-473)
T4 sequence: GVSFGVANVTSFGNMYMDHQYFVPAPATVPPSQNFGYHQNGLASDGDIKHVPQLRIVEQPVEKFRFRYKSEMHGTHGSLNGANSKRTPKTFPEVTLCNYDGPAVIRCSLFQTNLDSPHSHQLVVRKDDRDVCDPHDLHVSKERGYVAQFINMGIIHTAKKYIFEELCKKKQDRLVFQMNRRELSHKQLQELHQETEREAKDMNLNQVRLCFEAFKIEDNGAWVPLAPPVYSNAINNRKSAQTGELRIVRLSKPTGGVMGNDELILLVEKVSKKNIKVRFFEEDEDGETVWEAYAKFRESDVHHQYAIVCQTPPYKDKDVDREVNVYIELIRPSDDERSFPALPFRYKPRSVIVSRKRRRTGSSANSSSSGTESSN

GST-Aq-NF-kB = target: T5, GST-Aq-NF-kB (Amphimedon queenslandica, UniProt A9Y5G7 2-389)
T5 sequence: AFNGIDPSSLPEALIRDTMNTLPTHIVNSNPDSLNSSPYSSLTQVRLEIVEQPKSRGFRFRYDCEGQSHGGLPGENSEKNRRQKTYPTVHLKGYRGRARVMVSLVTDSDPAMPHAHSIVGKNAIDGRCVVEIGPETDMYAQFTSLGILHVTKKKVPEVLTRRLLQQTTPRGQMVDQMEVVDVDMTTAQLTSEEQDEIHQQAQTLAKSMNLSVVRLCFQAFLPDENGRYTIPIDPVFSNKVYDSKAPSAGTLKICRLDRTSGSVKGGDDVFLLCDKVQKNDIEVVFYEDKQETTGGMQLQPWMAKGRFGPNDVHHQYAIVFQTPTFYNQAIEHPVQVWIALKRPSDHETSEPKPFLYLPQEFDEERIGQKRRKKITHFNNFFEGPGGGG

GST-Hu-p50 = GST-Hu-p50 (Homo sapiens, UniProt P19838 7-356)
Sequence of GST-Hu-p50 (P19838 7-356): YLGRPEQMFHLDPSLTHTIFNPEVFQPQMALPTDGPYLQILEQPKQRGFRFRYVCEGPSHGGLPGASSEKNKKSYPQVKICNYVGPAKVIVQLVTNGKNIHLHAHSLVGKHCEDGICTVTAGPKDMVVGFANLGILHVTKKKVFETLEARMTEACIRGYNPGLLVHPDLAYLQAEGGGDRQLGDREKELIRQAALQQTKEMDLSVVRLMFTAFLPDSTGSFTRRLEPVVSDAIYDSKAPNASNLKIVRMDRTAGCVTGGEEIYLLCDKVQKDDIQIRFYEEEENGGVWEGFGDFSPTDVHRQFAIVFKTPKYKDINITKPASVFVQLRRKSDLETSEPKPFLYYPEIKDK

| Sequence | binding signal (GST-Ap-NF-kB RHD) | binding signal [1] | binding signal (GST-Co-NF-kB) | binding signal (GST-Dm-Relish) | binding signal (GST-Aq-NF-kB) | binding signal (GST-Hu-p50) |
| --- | --- | --- | --- | --- | --- | --- |
| CCGATTAACATCAGAAAAATCCCTGATGTTAATCGGGTCTTGATTCGCTTGACGCTGCTG | 5.42 z-score | 6.84 z-score | 2.27 z-score | 9.03 z-score | 7.2 z-score | 5.46 z-score |
| CCGATTAACATCAAGGAACCCCCTGATGTTAATCGGGTCTTGATTCGCTTGACGCTGCTG | 8.43 z-score | 5.99 z-score | 2.03 z-score | 10.4 z-score | 6.6 z-score | 6.57 z-score |
| CCGATTAACATCACATATCCCCCTGATGTTAATCGGGTCTTGATTCGCTTGACGCTGCTG | 6.5 z-score | 5.23 z-score | 5.73 z-score | 3.26 z-score | 4.79 z-score | 5.03 z-score |
| CCGATTAACATCAGAAAGTTCCCTGATGTTAATCGGGTCTTGATTCGCTTGACGCTGCTG | 4.17 z-score | 4.74 z-score | 3.54 z-score | 6.32 z-score | 5.8 z-score | 4.18 z-score |
| CCGATTAACATCAAACAGTCCCCTGATGTTAATCGGGTCTTGATTCGCTTGACGCTGCTG | 5.58 z-score | 5.6 z-score | 2.54 z-score | 3.49 z-score | 5.66 z-score | 4.54 z-score |
| CCGATTAACATCAGGGGGAGTCATGATGTTAATCGGGTCTTGATTCGCTTGACGCTGCTG | 5.67 z-score | 4.38 z-score | 4.79 z-score | 3.88 z-score | 4.55 z-score | 4.72 z-score |
| CCGATTAACATCAGGCATACCCCTGATGTTAATCGGGTCTTGATTCGCTTGACGCTGCTG | 1.96 z-score | 1.5 z-score | 1.89 z-score | 1.3 z-score | 3.12 z-score | 1.59 z-score |
| CCGATTAACATCAGATAACCCCCTGATGTTAATCGGGTCTTGATTCGCTTGACGCTGCTG | 7.2 z-score | 5.72 z-score | 2.43 z-score | 6.66 z-score | 6.11 z-score | 5.79 z-score |
| CCGATTAACATCAAGGAGTCCCCTGATGTTAATCGGGTCTTGATTCGCTTGACGCTGCTG | 7.69 z-score | 5.61 z-score | 3.12 z-score | 8.59 z-score | 5.54 z-score | 5.86 z-score |
| CCGATTAACATCAAACGTTCCCCTGATGTTAATCGGGTCTTGATTCGCTTGACGCTGCTG | 5.26 z-score | 5.7 z-score | 6.66 z-score | 3.29 z-score | 4.66 z-score | 4.03 z-score |
| CCGATTAACATCAGGGAAATTAATGATGTTAATCGGGTCTTGATTCGCTTGACGCTGCTG | 3.37 z-score | 5.52 z-score | 4.18 z-score | 2.54 z-score | 4.81 z-score | 4.27 z-score |
| CCGATTAACATCAGGGGGTTCACTGATGTTAATCGGGTCTTGATTCGCTTGACGCTGCTG | 5.94 z-score | 4.09 z-score | 2.91 z-score | 10.4 z-score | 5.84 z-score | 5.34 z-score |
| CCGATTAACATCACTAATCCCCCTGATGTTAATCGGGTCTTGATTCGCTTGACGCTGCTG | 6.44 z-score | 5.78 z-score | 5.81 z-score | 5.13 z-score | 4.99 z-score | 6.23 z-score |
| CCGATTAACATCAAGGAATTCCCTGATGTTAATCGGGTCTTGATTCGCTTGACGCTGCTG | 6.83 z-score | 7.7 z-score | 4.22 z-score | 8.03 z-score | 8.14 z-score | 5.07 z-score |
| CCGATTAACATCAAGGGGGGTTATGATGTTAATCGGGTCTTGATTCGCTTGACGCTGCTG | 5.81 z-score | 4.63 z-score | 3.05 z-score | 7.12 z-score | 5.77 z-score | 5.59 z-score |
| CCGATTAACATCACGGGAACTCCTGATGTTAATCGGGTCTTGATTCGCTTGACGCTGCTG | 3.24 z-score | 2.3 z-score | 1.84 z-score | 6.49 z-score | 4.59 z-score | 1.48 z-score |
| CCGATTAACATCAGGGGTTTTACTGATGTTAATCGGGTCTTGATTCGCTTGACGCTGCTG | 5.39 z-score | 5.15 z-score | 1.49 z-score | 7.6 z-score | 5.84 z-score | 5.77 z-score |
| CCGATTAACATCAGGGGGAGCACTGATGTTAATCGGGTCTTGATTCGCTTGACGCTGCTG | 5.93 z-score | 3.91 z-score | 6.25 z-score | 7.14 z-score | 5.5 z-score | 4.89 z-score |
| CCGATTAACATCAGGGGATATAATGATGTTAATCGGGTCTTGATTCGCTTGACGCTGCTG | 5.05 z-score | 4.66 z-score | 4.01 z-score | 3.82 z-score | 3.39 z-score | 4.28 z-score |
| CCGATTAACATCAACAACCCCCCTGATGTTAATCGGGTCTTGATTCGCTTGACGCTGCTG | 6.24 z-score | 4.31 z-score | 4.22 z-score | 6.01 z-score | 5.18 z-score | 5.38 z-score |
| CCGATTAACATCAGAAACCCCCATGATGTTAATCGGGTCTTGATTCGCTTGACGCTGCTG | 7.61 z-score | 6.32 z-score | 2.76 z-score | 8.35 z-score | 5.97 z-score | 6.52 z-score |
| CCGATTAACATCAGGGGGGATACTGATGTTAATCGGGTCTTGATTCGCTTGACGCTGCTG | 6.78 z-score | 4.85 z-score | 6.57 z-score | 5.55 z-score | 4.94 z-score | 5.66 z-score |
| CCGATTAACATCAGGGGGGAGACTGATGTTAATCGGGTCTTGATTCGCTTGACGCTGCTG | 5.88 z-score | 4.78 z-score | 6.95 z-score | 3.61 z-score | 4.79 z-score | 6.44 z-score |
| CCGATTAACATCAGGAACTCCCCTGATGTTAATCGGGTCTTGATTCGCTTGACGCTGCTG | 8.99 z-score | 7.4 z-score | 3.87 z-score | 7.91 z-score | 8.17 z-score | 5.57 z-score |
| CCGATTAACATCAAATAAGCCCCTGATGTTAATCGGGTCTTGATTCGCTTGACGCTGCTG | 3.57 z-score | 5.54 z-score | 1.15 z-score | 4.29 z-score | 5.74 z-score | 4.31 z-score |
